Assay results from PubChem BioAssay (NCATS).
A number with no mark means an inactive call. Records with an inconclusive call do not appear. For part of these data: Results with a measured potency or affinity are listed apart. Activity calls are given as the source filed them. Unless noted, the rule behind the calls is not given here.

Tests used:
[1] = Ebola virus entry assay, green fluorescence channel
[2] = Ebola virus entry assay, blue channel fluorescence
[3] = Ebola virus entry assay, ratio channel
[4] = Ebola virus entry assay, reporter ratio channel; Channel type: primary
[5] = qHTS assay for measurement of the activity of small molecule inhibitors on Zika virus induced Caspase-3 activity in human iPSC derived neural progenitor cells (hNPCs) (AID 1224857; active = well fitted inhibition curve with a large enough effect; note: % of control where 0% means no effect; nearly all actives have a fitted effect of over 65% in size); settings: hNPCs ZIKV-induced caspase-3/7, Caspase-Glo luminescence, 6 h; series mostly up to 45.7 µM
Summary of the method: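 Percent inhibition of virus-induced caspase-3/7 luminescence (Caspase-Glo), scaled between uninfected cells and Zika-infected cells. hNPCs received compound 1 hr before ZIKV at 2 FFU/cell, with 6 hours infection at 37 C.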

[6] = qHTS assay for measurement of the activity of small molecule inhibitors on Zika virus induced Caspase-3 activity in human astrocytoma cells (AID 1224859; active = well fitted inhibition curve with a large enough effect;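 note: plate controls were ZIKV-infected untreated cells for no effect and uninfected cells for full effect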); settings: SNB-19 ZIKV-induced caspase-3/7, luminescence, 6 h; series mostly up to 45.7 µM
Summary of the method: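 Luminescent caspase-3/7 read-out (30 min reagent, room temperature) in human SNB-19 cells infected 6 h with ZIKV (2 FFU/cell) after 1 h compound pre-incubation; Data were normalised to uninfected and infected wells.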
Throughout, for efficacy: 0% is about no effect.

SMILES	efficacy [1]	AC50 [2]	AC50 [3]	AC50 [4]	Potency [5]	outcome [6]	outcome [3]
COc1ccc2[nH]cc(CCN(C(C)C)C(C)C)c2c1	45.7%	39.8 µM (active)	31.6 µM (active)	31.6 µM (active)	inactive	inactive	
CCc1ccc(C2CCNCC2)cc1	65.4%	25.1 µM (active)		31.6 µM (active)	inactive	inactive	inactive
CC(CC(C#N)(c1ccccc1)c1ccccc1)N(C)C (centres undefined)	77.3%	15.8 µM (active)	14.1 µM (active)	14.1 µM (active)	inactive	inactive	
CN1CCC(N(Cc2ccccc2)c2ccccc2)CC1	45.7%	7.08 µM (active)	4.47 µM (active)	4.47 µM (active)	inactive	inactive	
C#C[C@]1(O)CC[C@H]2[C@@H]3CCC4=CC(=O)CCC4=C3C=C[C@@]21CC	138%	20 µM (active)	15.8 µM (active)	15.8 µM (active)	inactive	inactive	
CCN(CC)Cc1nccn1-c1ccc([N+](=O)[O-])cc1C(=O)c1ccccc1Cl	96.4%	39.8 µM (active)		39.8 µM (active)	inactive	inactive	inactive
C[C@@H]1O[C@@H](O[C@@H]2C=C3CC[C@@H]4[C@H](CC[C@]5(C)[C@@H](c6ccc(=O)oc6)CC[C@]45O)[C@@]3(C)CC2)[C@H](O)[C@H](O)[C@H]1O	35.7%	8.91 µM (active)	7.94 µM (active)	7.94 µM (active)	inactive	inactive	
CCCCCCCCCCCC[N+](C)(C)CCOc1ccccc1	-194%	39.8 µM (active)	25.1 µM (active)	25.1 µM (active)	inactive	inactive	
O=C(N[C@H]1N=C(c2ccccc2F)c2cccc3c2N(CC3)C1=O)c1cc2ccccc2[nH]1	-43.7%	17.8 µM (active)	20 µM (active)	20 µM (active)	inactive	inactive	
CC1COC2(c3ccccc3Cl)c3cc(Cl)ccc3NC(=O)CN12 (centres undefined)	68%	28.2 µM (active)	28.2 µM (active)	28.2 µM (active)	inactive	inactive	
COc1cc(C[C@@H](C)N)c(OC)cc1Br	42.4%	31.6 µM (active)	31.6 µM (active)	31.6 µM (active)	inactive	inactive	
Clc1ccc(C(OCCN2CCCCC2)c2ccccc2)cc1 (centres undefined)	53.2%	14.1 µM (active)	14.1 µM (active)	14.1 µM (active)	inactive	inactive	
Oc1ccc2[nH]cc(CCCCN3CC=C(c4ccccc4)CC3)c2c1	50.4%	6.31 µM (active)	8.91 µM (active)	8.91 µM (active)	inactive	inactive	
C[C@]12Cc3nonc3C[C@@H]1CC[C@@H]1[C@@H]2CC[C@@]2(C)[C@H]1CC[C@]2(C)O	48.4%	15.8 µM (active)	17.8 µM (active)	17.8 µM (active)	inactive	inactive	
C=CC[C@]1(O)CC[C@H]2[C@@H]3CCC4=CC(=O)CCC4=C3C=C[C@@]21C	89.4%	28.2 µM (active)		35.5 µM (active)	inactive	inactive	inactive
CC[C@H](O)C(C[C@H](C)N(C)C)(c1ccccc1)c1ccccc1	49.4%	11.2 µM (active)	8.91 µM (active)	8.91 µM (active)	inactive	inactive	
CCOC(C(=O)OCCN(C)C)(c1ccccc1)c1ccccc1	59.7%	22.4 µM (active)	25.1 µM (active)	25.1 µM (active)	inactive	inactive	
CN1C2CCC(C)(C)C1CC(OC(=O)C(O)(c1cccs1)c1cccs1)C2 (centres undefined)	75.5%	20 µM (active)	15.8 µM (active)	15.8 µM (active)	inactive	inactive	
O=C(N[C@@H]1N=C(c2ccccc2F)c2cccc3c2N(CC3)C1=O)c1cc2ccccc2[nH]1	-148%	25.1 µM (active)	15.8 µM (active)	15.8 µM (active)	inactive	inactive	
C=CCN1CC[C@]23CCCC[C@H]2[C@H]1Cc1ccc(O)cc13	55.2%	39.8 µM (active)		39.8 µM (active)	inactive	inactive	inactive
Clc1ccc(CSC(Cn2ccnc2)c2ccc(Cl)cc2Cl)cc1 (centres undefined)	-183%	5.62 µM (active)	4.47 µM (active)	4.47 µM (active)	inactive	inactive	
CCN(CC)CCOC(=O)C(C)(c1ccccc1)c1ccccc1	52.6%	8.91 µM (active)	10 µM (active)	10 µM (active)	inactive	inactive	
c1ccc2nc(N3CCNCC3)ccc2c1	106%	39.8 µM (active)	35.5 µM (active)	35.5 µM (active)	inactive	inactive	
C=CCOC(Cn1ccnc1)c1ccc(Cl)cc1Cl (centres undefined)	85%	39.8 µM (active)		39.8 µM (active)	inactive	inactive	inactive
